Source: ChEMBL document CHEMBL4513216, “Probing the Open Global Health Chemical Diversity Library for Multistage-Active Starting Points for Next-Generation Antimalarials” (ACS Infect Dis, 2020)
Hit rate of the full screen: of about 65,000 compounds, about 2,100 (3.2%) showed an effect of 50% or more. The median lay at about -52%. This excerpt belongs to a sample that is enriched for strong results.

Test system: Plasmodium falciparum
Experiment: Screen against P. falciparum Asexual Blood Stage (ABS), at 5uM
Assay type: functional, Dd2
Conditions: tested at 5 uM

Compound	INHIBITION [%]
CNC(=O)CN1CCOCC2(CCCN(Cc3cccnc3)C2)C1 (stereo not drawn)	-8.58
O=C(Cc1ccccc1F)N1CCN(Cc2noc(C3CC3)n2)CC1	-69
CC(C)NC(=O)[C@H]1C[C@@H]2[C@@H](C1)OCCN2Cc1ccncc1	-82
COc1cc(C(C)NCc2ncccc2C)ccc1SC(F)F (stereo not drawn)	75.7
Cc1ccc2[nH]c([C@H]3CCN(CC4CCCCC4)C3)nc2c1	74.7
Cc1cc(N2CCC(NC(C)Cc3ccsc3)CC2)nc(C)n1 (stereo not drawn)	85.8
O=C(Cc1ccc(O)c(F)c1)N1CCN(CC2CC2)[C@@H]2CS(=O)(=O)C[C@@H]21	-78.4
CS(=O)(=O)CCCNC1(c2ccc(Br)cc2)CCC1	78.5
Cc1cc(CN2CC[C@H]3OCC[C@@]3(C(=O)N3CCOCC3)C2)no1	-53.6
CCC1CN(CC(=O)NCCN2CCCCC2)c2ccccc2S1 (stereo not drawn)	72.3
Cc1ccc(C(=O)N2C[C@@H]3OCCN(C(C)C)[C@@H]3C2)cn1	-18.4
CN(C)c1nc2c(c(N(C)Cc3n[nH]c4c3CCCC4)n1)CCNCC2	84.4
COc1ccc(CNC(C)Cn2cccn2)cc1F (stereo not drawn)	-60.6
CCNc1ccnc(N2Cc3cnc(CC(C)C)nc3C2)n1	74.6
CN1C(=O)CCC12CCCN(Cc1nccs1)C2 (stereo not drawn)	-74.2
O=C(C1CCC1)N1CCC2(CC1)OCCO2	-22.7
CC(C)N(C)Cc1cncc2c1CCN(CC1CC1)C2	-87.9
O=C(NCc1ccccn1)[C@@H]1COC[C@H]2CNC[C@H]21	-8.97
O=C(NC[C@H]1C[C@@H]2CCN1C[C@@H]2CN1CCCCC1)Nc1ccccc1	-34.9
CC(O)CN1CCC(CN(C)Cc2cc(F)cc3cccnc23)CC1 (stereo not drawn)	87.2
Brc1ccc(C2(CNCc3cc[nH]c3)CCOCC2)cc1	74.5

Compound	INHIBITION [%]
CCCS(=O)(=O)CC(=O)N1CCCC1c1noc(C2CC2)n1 (stereo not drawn)	-40.7
CCc1cccnc1NCc1cnc(N2CCOCC2)nc1	-53.7
CCOc1ccc(-c2cc(CCN)ccc2OC)cc1	-58
COc1cccc([C@@H]2CCN(Cc3c[nH]c(C)n3)C[C@H]2O)c1	-35.2
COCCN1CCO[C@H]2CN(Cc3cccc(C)n3)C[C@H]21	-18.3
CCN1C[C@H]2N(c3ncccn3)CCC[C@@]2(C(=O)NCC2CC2)C1	-24.6
O=C1N(Cc2cccnc2)C[C@H]2CN(C3CCOCC3)CCN12	-55.6
CN1CCN(Cc2ccco2)Cc2cccnc21	-15.8
O=C(Nc1nccs1)C1CCCN1Cc1ccccn1 (stereo not drawn)	93.7
Cc1noc(C)c1CN1C[C@H](OCC2CC2)[C@H]2COC[C@H]21	-54.7
COc1ccc(CNC(C)c2ccc(Cl)cc2)c(OC)c1OC (stereo not drawn)	80.9
O=C(Cc1ccc(CO)cc1)N1CCN(CC2CC2)[C@@H]2CS(=O)(=O)C[C@@H]21	-55.1
c1ccc(O[C@@H]2CO[C@@]3(CCCN(CC4CCOCC4)C3)C2)nc1	3.78
Cc1cccc(C)c1Nc1noc2c1CN(C(=O)c1ccnn1C)CC2	81.7
Cn1cc(CNC2CC3(CCN(CC4CC4)CC3)c3ccccc32)cn1 (stereo not drawn)	87.6
Cc1ccc(CNC2CCN(CCc3ccncc3)CC2)cc1C	86.9
CC[C@H]1CN2CC[C@H]1C[C@@H]2CNCc1ccc(OC)cc1	7
COc1ccccc1C1CNC(=O)c2nc(-c3ncc[nH]3)[nH]c2C1 (stereo not drawn)	89.1
O=C(Nc1ccc(Cl)cn1)C1CCCN(CCc2ccncc2)C1 (stereo not drawn)	71.9
CC1CCN(CC(=O)NC2CCN(C(C)c3ccccc3)CC2)CC1 (stereo not drawn)	84.3
O=C(N[C@H]1CN[C@H]2CCCO[C@H]21)c1cccnc1	-13.5

Compound	INHIBITION [%]
CC(NC1(CNS(=O)(=O)N(C)C)CCCC1)c1ccccc1 (stereo not drawn)	78.7
CNC(=O)[C@H]1C[C@@H]2CN(C(=O)c3ccc(C)nc3)C[C@@H]2N1C	-35.1
CC(C)N1CCCCC1c1cncc(Cl)n1 (stereo not drawn)	-50.5
O=C1CO[C@H]2CN(C3CCOCC3)C[C@H]2N1Cc1ccncc1	-53.2
Fc1cccnc1O[C@@H]1CN(Cc2ccco2)[C@@H]2CCCO[C@@H]21	-48.2
O=C(N1CCCO1)[C@@]12CCO[C@@H]1CCN(Cc1ccccn1)C2	-110
CC(C)CN1CCC2(CC1)C(=O)Nc1ccc(C(=O)N(C)C)cc12	-21.2
Cc1ccccc1CN1CCCC1c1cccc(Nc2nccs2)n1 (stereo not drawn)	84.8
Cn1cc(CN2CCC3(CC2)C(=O)Nc2ccccc23)cn1	-74.2
O=c1cc(CN2CC[C@@H]3CC[C@H](C2)N3)c2cccc3c2n1CCC3	-41.1
C[C@@H]1CN(C(=O)C2CCS(=O)(=O)CC2)CC[C@@]1(O)C1CCOCC1	71.2
CS(=O)(=O)c1ccc(CC(=O)N2CCN3CCNC(=O)C3C2)cc1 (stereo not drawn)	-50.4
Nc1cc(-c2cccc3c2CCNC3)ncn1	-47.8
Cc1ncsc1CN1C[C@@H]2CN(Cc3cccnc3)CCO[C@@H]2C1	-49.8
CC(C)=CCN1C[C@@H]2CC[C@H]1CN(Cc1cc(=O)[nH]c(=O)[nH]1)C2	4.88
COCCN1CCC2(CC1)C(=O)Nc1ccc(C(=O)NC(C)C)cc12	-102
c1cc(CN2CC[C@@H]3CN(c4cncnc4)C[C@@H]3C2)ccn1	-49.4
CN1CCn2c(-c3cccc(F)c3)cnc2C12CCN(CC1CC1)CC2	76.5
CCN(CCc1ccccc1)Cn1nc(C)c2c(C)onc2c1=O	-13.3
Cc1noc(C)c1CN1CC2(CCCCN2C)CC1=O (stereo not drawn)	-15.4
Cc1cc(N(C)C)cc(C2CCN(S(=O)(=O)c3cccs3)C2)n1 (stereo not drawn)	84.1
